Our source for the sensor-assay potency score (higher = more potent) values is the OligoGym collection.
Also: reference of the scale not given here.

For the first assay, the target named is SLC2A3. In words: pooled miR-30 sensor sort-seq; sequence = guide strand. The note with it: shRNA.
The sequence TTGACGAAGAGTCCGACGGAAA yielded a sensor-assay potency score (higher = more potent) of -1.44. Still for that read-out and setting: next, TAGGATAGCAGGAAGGATGGTA: 0.643. In the case of TTCCAGATCTATCTGCACCGTG, the sensor-assay potency score (higher = more potent) amounted to 0.283. In the case of TTTGAAGAAGGTAAAAGCCAAG, the sensor-assay potency score (higher = more potent) was -1.07.

With TTAGCTACTTTACACAGTCCCA, the sensor-assay potency score (higher = more potent) was -1.12. On the same count and under the same terms, for TCTGCTTAGCATTCTCCTCTTC the value was 0.0393; for TTCTTTTCTGTTAATGAGCAAA, -1.47. As for TAGCTACTTTACACAGTCCCAT, the sensor-assay potency score (higher = more potent) was -0.496. In turn, TTACACAGTCCCATAAAGCAGC displayed a sensor-assay potency score (higher = more potent) of -0.688. Same read-out and setting: for TTGTAGGATAGCAGGAAGGATG the value was -1.65; for TTATGATCTTCTCAGGAGCATT, -1.71; for TTATCCTTTAATAACAAAGAAA, -1.62.

The target in a further assay is SLC2A7. Described as above. The settings on record: shRNA.
As to TTCATCTCCTTTCTGAATCAGG, the sensor-assay potency score (higher = more potent) was -0.693.

TTTATCTCCACAAATGTTTTGC returned a sensor-assay potency score (higher = more potent) of 0.129. Consider TTGAAGACCTTGTGCGGCGTGT, for which the sensor-assay potency score (higher = more potent) is -0.139. The same measure, in the same setting: for TTCTGAATCAGGGAGTAGCGGG the value was -1.43; for TTACATATTGGGAGTGAGCGGC, -0.256. The same measure, in the same setting: next, TCTGCCGCAGCTATCAACCAGC: -0.668; TAGTAGTTGATCGCATTGATGC: -1.14; TTTCGTTGTAAAATGACTTGAA: 0.429.

In the case of TAAATCGCAGTGAGGAGGCAGA, the sensor-assay potency score (higher = more potent) is -0.695.

The sequence TAGTTGATCGCATTGATGCCCG showed a sensor-assay potency score (higher = more potent) of -0.411. TTTCTCTTGGCAAAAATGCGGT returned a sensor-assay potency score (higher = more potent) of -0.876. Same read-out and setting: for TGACTTGAAGACCTTGTGCGGC the value was -0.691.
